Test [1] concerns the target human Retinoid X Receptor beta (RXRb), RXRB (gene 6257) (UniProt P28702). Kind of test: ATG_RXRb_TRANS: Attagene TRANS-FACTORIAL HepG2 Assay for human Retinoid X Receptor beta (RXRb) (AID 2283013; active = hit-call score of the fitted dose curve at least 0.9, where 1 is the maximum). The method in brief: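 Transfect HepG2 with GAL4-UAS multi-reporter constructs (chimeric NR-Gal4, TRANS format); dose compound 24 h; isolate RNA, RT-PCR, FAM primer extension, HpaI digest; quantify by capillary electrophoresis; positive direction vs DMSO.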

The target in test [2] is human Thyroid Receptor alpha (THRa1), THRA (gene 7067) (UniProt P10827). Kind of test: ATG_THRa1_TRANS: Attagene TRANS-FACTORIAL HepG2 Assay for human Thyroid Receptor alpha (THRa1) (AID 2283014; active = hit-call score of the fitted dose curve at least 0.9, where 1 is the maximum). The method in brief: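 Transcripts from GAL4-UAS-driven reporters, measured after 24 h compound exposure by RT-PCR plus capillary electrophoresis of 6-FAM-labeled fragments, were fitted for gain of signal relative to DMSO. Cells: transiently transfected HepG2 expressing NR-Gal4 chimeras.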
Chain of human Thyroid Receptor alpha (THRa1), THRA (gene 7067) (P10827 whole entry, looked up, the tested form may be a part): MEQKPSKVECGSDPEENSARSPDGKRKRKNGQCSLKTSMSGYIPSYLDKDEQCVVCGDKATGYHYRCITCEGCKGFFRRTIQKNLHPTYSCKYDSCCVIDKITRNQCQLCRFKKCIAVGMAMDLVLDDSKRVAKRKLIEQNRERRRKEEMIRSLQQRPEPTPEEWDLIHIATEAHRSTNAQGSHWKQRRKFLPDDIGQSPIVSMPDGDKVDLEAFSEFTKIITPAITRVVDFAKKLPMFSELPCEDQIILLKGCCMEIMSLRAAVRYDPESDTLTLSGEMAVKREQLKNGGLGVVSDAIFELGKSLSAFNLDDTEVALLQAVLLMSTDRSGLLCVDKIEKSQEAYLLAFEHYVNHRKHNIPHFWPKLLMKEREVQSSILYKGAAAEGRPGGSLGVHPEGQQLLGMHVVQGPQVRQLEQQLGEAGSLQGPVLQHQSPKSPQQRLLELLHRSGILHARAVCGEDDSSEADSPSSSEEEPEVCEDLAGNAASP

Read-out in test [3]: E-selectin (Homo sapiens) (UniProt P16581)
The test can be described thus: BSK_3C_Eselectin: BioMAP Diversity Plus: 3C Assay for Eselectin Biomarker Activity (AID 2283015).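 As to outcome: cell surface E-selectin protein quantified by ELISA 24 h after dosing.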 Conditions: primary human endothelial cells (HUVEC); actives raise or lower the signal. The method in brief: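 E-selectin ELISA readout, fitted bidirectionally relative to DMSO, taken 24 h post-dosing in HUVEC cultures of the 3C system. Overt cytotoxicity tracked with sulforhodamine B staining of parallel wells.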

Read-out in test [4]: Interleukin-1 alpha (IL1a), IL1A (gene 3552)
Kind of test: BSK_BE3C_IL1a: BioMAP Diversity Plus: BE3C Assay for Interleukin-1 alpha (IL1a) Biomarker Activity (AID 2283016). Conditions: primary human bronchial epithelial cells; actives raise or lower the signal. The method in brief: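 BE3C primary human bronchial epithelium; cpd 24 h; IL-1a by ELISA; bidirectional fit vs DMSO; parallel SRB (0.1% SRB, 10% TCA fix, 560 nm) for cytotoxicity.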

Read-out in test [5]: Monocyte Chemoattractant Protein-1 (MCP1), CCL2 (gene 6347)
Kind of test: BSK_3C_MCP1: BioMAP Diversity Plus: 3C Assay for Monocyte Chemoattractant Protein-1 (MCP1) Biomarker Activity (AID 2283017). Conditions: primary human endothelial cells (HUVEC); actives raise or lower the signal. The method in brief:
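MCP-1 was measured by ELISA 24 h after dosing in primary HUVEC 3C cultures and fitted in both directions relative to DMSO; cytotoxicity was checked by SRB total-protein staining in parallel wells.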

Read-out in test [6]: Monocyte Chemoattractant Protein-1 (MCP1), CCL2 (gene 6347)
The test can be described thus: BSK_4H_MCP1: BioMAP Diversity Plus: 4H Assay for Monocyte Chemoattractant Protein-1 (MCP1) Biomarker Activity (AID 2283018). Conditions: primary human endothelial cells (HUVEC); actives raise or lower the signal. The method in brief: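 ELISA read-out of MCP-1 from human vascular endothelial primary cells taken at 24 hours after compound exposure. Activity was fitted in both directions relative to DMSO, which served as negative control.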

Read-out in test [7]: Human Leukocyte Antigen - DR isotype (HLADR), HLA-DRA (gene 3122)
Kind of test: BSK_3C_HLADR: BioMAP Diversity Plus: 3C Assay for Human Leukocyte Antigen - DR isotype (HLADR) Biomarker Activity (AID 2283019).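 As to outcome: ELISA of cell-surface HLA-DR on HUVEC 24 h after dosing.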 The note with it: primary human endothelial cells (HUVEC); actives raise or lower the signal. The method, boiled down: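 Bidirectional fitting against DMSO was applied to the HLA-DR ELISA signal from human umbilical vein endothelial cells, 24 h post-dose. Cytotoxicity came from parallel SRB total-protein staining; 3C proliferation was counted by SRB at 48 h.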

Test [8] addresses human RAR-related Orphan Receptor gamma (RORg), RORC (gene 6097) (UniProt P51449). Kind of test: ATG_RORg_TRANS: Attagene TRANS-FACTORIAL HepG2 Assay for human RAR-related Orphan Receptor gamma (RORg) (AID 2283011; active = hit-call score of the fitted dose curve at least 0.9, where 1 is the maximum). The method in brief: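 Reporter transcripts from a transfected RORg-GAL4 chimera in HepG2 cells were quantified 24 h after dosing by RT-PCR, 6-FAM labelling, HpaI digestion and capillary electrophoresis; increases over DMSO baseline were fitted.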

Test [9] concerns the target Retinoic acid receptor RXR-alpha (Homo sapiens) (UniProt P19793). Kind of test: ATG_RXRa_TRANS: Attagene TRANS-FACTORIAL HepG2 Assay for human Retinoid X Receptor alpha (RXRa) (AID 2283012; active = hit-call score of the fitted dose curve at least 0.9, where 1 is the maximum). The method, boiled down:
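Transient transfection of human HepG2 with multiple GAL4-UAS reporter constructs; 24 h compound exposure; total RNA isolated, reverse-transcribed, PCR-amplified, 6-FAM labelled, HpaI-cut, resolved by capillary electrophoresis. Positive-direction fit versus DMSO.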

Records with an inconclusive call do not appear. The source made the active and inactive calls. The calls were made as follows, unless noted: active = hit-call score of the fitted dose curve at least 0.9, where 1 is the maximum; inactive = score below 0.9.

Chain of human Retinoid X Receptor beta (RXRb), RXRB (gene 6257) (P28702 whole entry, looked up, the tested form may be a part): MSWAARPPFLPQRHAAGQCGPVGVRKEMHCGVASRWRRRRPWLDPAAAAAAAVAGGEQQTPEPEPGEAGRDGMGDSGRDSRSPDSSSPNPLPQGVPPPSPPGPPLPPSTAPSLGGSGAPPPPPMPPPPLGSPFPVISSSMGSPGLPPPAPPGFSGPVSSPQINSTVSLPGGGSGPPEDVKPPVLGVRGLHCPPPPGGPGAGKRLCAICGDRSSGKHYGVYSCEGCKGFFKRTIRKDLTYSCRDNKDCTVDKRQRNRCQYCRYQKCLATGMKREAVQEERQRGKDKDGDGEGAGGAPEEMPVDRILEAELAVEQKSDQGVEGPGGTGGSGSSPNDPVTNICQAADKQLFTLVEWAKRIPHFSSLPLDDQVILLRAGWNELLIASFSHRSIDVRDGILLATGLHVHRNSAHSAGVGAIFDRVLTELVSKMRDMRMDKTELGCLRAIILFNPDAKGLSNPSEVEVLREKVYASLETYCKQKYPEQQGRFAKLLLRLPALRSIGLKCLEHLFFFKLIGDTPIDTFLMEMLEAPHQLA
Chain of Retinoic acid receptor RXR-alpha (Homo sapiens) (P19793 whole entry, looked up, the tested form may be a part): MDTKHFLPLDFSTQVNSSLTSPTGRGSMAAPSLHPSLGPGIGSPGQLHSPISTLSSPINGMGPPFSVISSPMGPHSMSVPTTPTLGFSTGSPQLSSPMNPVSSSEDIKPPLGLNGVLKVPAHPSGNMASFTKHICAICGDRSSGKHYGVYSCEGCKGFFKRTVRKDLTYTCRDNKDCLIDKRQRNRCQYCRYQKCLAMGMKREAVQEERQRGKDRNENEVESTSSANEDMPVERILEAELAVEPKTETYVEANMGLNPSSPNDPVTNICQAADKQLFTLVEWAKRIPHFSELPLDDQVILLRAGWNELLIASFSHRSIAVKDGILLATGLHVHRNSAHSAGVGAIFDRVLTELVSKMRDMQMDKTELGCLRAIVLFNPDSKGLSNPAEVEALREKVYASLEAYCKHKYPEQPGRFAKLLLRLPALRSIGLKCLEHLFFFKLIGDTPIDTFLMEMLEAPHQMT
Chain of E-selectin (Homo sapiens) (P16581 whole entry, looked up): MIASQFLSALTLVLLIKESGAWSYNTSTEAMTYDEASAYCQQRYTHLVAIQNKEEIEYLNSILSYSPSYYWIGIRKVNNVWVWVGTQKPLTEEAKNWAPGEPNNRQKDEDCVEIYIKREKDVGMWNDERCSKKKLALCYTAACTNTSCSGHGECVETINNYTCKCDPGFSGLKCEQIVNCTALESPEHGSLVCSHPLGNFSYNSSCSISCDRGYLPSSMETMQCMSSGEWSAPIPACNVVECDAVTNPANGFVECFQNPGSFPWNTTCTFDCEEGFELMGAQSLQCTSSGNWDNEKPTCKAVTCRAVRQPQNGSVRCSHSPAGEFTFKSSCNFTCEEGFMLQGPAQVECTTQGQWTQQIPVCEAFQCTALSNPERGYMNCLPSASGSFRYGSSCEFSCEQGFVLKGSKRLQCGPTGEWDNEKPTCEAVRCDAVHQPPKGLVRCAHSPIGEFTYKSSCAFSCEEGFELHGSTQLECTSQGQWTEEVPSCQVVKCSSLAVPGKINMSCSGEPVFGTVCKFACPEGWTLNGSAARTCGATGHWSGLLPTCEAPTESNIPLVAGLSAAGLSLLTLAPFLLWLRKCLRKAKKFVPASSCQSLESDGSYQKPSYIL
Chain of human RAR-related Orphan Receptor gamma (RORg), RORC (gene 6097) (P51449 whole entry, looked up, the tested form may be a part): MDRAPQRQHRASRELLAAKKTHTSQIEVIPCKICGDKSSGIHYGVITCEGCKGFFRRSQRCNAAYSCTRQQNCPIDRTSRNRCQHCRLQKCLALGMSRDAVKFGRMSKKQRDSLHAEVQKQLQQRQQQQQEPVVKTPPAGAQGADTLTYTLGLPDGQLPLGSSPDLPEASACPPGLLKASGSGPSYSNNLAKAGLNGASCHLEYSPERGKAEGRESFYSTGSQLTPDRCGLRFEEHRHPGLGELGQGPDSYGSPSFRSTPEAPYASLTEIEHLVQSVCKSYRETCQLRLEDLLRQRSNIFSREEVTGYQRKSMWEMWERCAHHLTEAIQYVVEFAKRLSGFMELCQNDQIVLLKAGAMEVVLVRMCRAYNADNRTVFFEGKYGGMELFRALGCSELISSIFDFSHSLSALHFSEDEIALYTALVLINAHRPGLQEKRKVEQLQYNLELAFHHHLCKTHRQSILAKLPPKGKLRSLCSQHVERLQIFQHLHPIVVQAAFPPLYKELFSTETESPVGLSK

Consider `CCOC(=O)CC(SP(=O)(OC)OC)C(=O)OCC` (stereo not given), for which the compound was classed as inactive in test [1], in test [2], in test [3], in test [4], in test [5] and in test [6]. For the same compound, the result in [7] was inactive.
In the case of `CCc1cccc(CC)c1N(COC)C(=O)CCl`, the compound was classed as inactive in [2] and in test [4]. In addition, the AC50 in [3] was 21.2 µM (active); in test [5] it was 14.4 µM (active); in [6], 22 µM (active); in test [7], 20 µM (active).
With `CCc1cnc(C2=NC(C)(C(C)C)C(=O)N2)c(C(=O)O)c1` (stereo not given), the call in test [8], in test [3], in test [4], in [5], in test [6] and in test [7] was inactive.
For the compound `FC(F)C(F)(F)OCC(Cn1cncn1)c1ccc(Cl)cc1Cl` (stereo not given), the call in test [2], in [3], in test [4] and in [5] was inactive. The AC50 in test [6] is 23.2 µM (active); in test [7], 26.9 µM (active).
For `CCOC(=O)COc1cc(-c2nn(C)c(OC(F)F)c2Cl)c(F)cc1Cl`, the outcome in [8], in [1], in test [2], in [3], in [4] and in [5] was inactive. Moreover, the outcome in test [7] was inactive. Also, the AC50 in test [6] is 10.1 µM (active).
As for `CC(Oc1cccc(Cl)c1)C(=O)O` (stereo not given), the result in test [8], in test [3], in test [4], in test [5], in test [6] and in test [7] was inactive.
For the compound `CCNc1nc(Cl)nc(NC(C)(C)C#N)n1`, the outcome in test [8], in test [1], in test [3], in test [4], in [5] and in test [6] was inactive. The result in test [7] was inactive.
`CN(C)C(=O)Nc1cccc(C(F)(F)F)c1`: the result in [3], in test [4], in test [5], in [6] and in [7] was inactive.
For `CCc1cccc(C)c1N(C(=O)CCl)C(C)COC` (stereo not given), the compound was called inactive in test [1], in [3], in test [4], in test [5], in test [6] and in test [7].
Turning to `CC(COc1ccc(Oc2ccccc2)cc1)Oc1ccccn1` (stereo not given), the outcome in test [8], in test [3], in [4], in [5] and in test [6] was inactive. The AC50 in [7] was 21 µM (active).
Regarding `CCCCN(CC)c1c([N+](=O)[O-])cc(C(F)(F)F)cc1[N+](=O)[O-]`, the compound was classed as inactive in test [9], in test [3], in [4], in test [5] and in [6]. In [7], the AC50 was 20 µM (active).
Take `COc1cccc(C(=O)NN(C(=O)c2cc(C)cc(C)c2)C(C)(C)C)c1C`: the result in [3], in [4], in [5], in [6] and in test [7] was inactive.
With `CCOP(=S)(OCC)Oc1cc(C)nc(C(C)C)n1`, the compound was called inactive in test [9], in test [1], in test [2], in [3], in test [4] and in test [5]. The outcome in [6] and in test [7] was inactive.
In the case of `N#CSCSC#N`, the call in test [2] and in test [4] was inactive. The AC50 in [3] was 10.9 µM (active); in [5], 8.34 µM (active); in test [6] it was 7.62 µM (active).
Consider `C#CCC1=C(C)C(OC(=O)C2C(C=C(C)C)C2(C)C)CC1=O` (stereo not given), for which the result in [1] and in test [4] was inactive. In addition, the AC50 in [3] was 36 µM (active); in [5], 32.2 µM (active); in [6], 20.6 µM (active); in [7], 20 µM (active).
With `CCOP(=O)(OCC)Oc1cc(C)nc(C(C)C)n1`, the compound was called inactive in [8], in test [3], in test [4], in test [5] and in [6]. In addition, the AC50 in test [7] was 20 µM (active).
For `COP(=O)(OC)OC(Br)C(Cl)(Cl)Br` (stereo not given), the AC50 is 30.1 µM (active) in test [3]; 29.8 µM (active) in test [4]; 35.6 µM (active) in test [5]; 30.1 µM (active) in [6]; 14.9 µM (active) in test [7].
`CSC1=N[C@@](C)(c2ccccc2)C(=O)N1Nc1ccccc1`: the outcome in test [1], in test [2], in [4] and in [5] was inactive. Moreover, the AC50 was 6.26 µM (active) in [3], 27.8 µM (active) in test [6] and 5.87 µM (active) in test [7].
With `Cc1cc(C2CC2)nc(Nc2ccccc2)n1`, the result in test [8], in test [3] and in [4] was inactive. Besides, the AC50 in test [1] is 75.3 µM (active); in [2], 64 µM (active); in [5], 32.1 µM (active); in test [6] it was 17.8 µM (active); in test [7], 15.2 µM (active).
Turning to `C[Si](Cn1cncn1)(c1ccc(F)cc1)c1ccc(F)cc1`, the result in [1], in test [3], in test [4], in [5], in [6] and in test [7] was inactive.
As to `CC(C)[C@H](C(=O)O[C@H](C#N)c1cccc(Oc2ccccc2)c1)c1ccc(Cl)cc1`, the compound was classed as inactive in test [8], in test [1], in test [2], in test [3], in test [4] and in test [5]. The outcome in [6] was inactive. For the same compound, the AC50 in test [7] was 12.9 µM (active).
With `CON=C(C(=O)OC)c1ccccc1CON=C(C)c1cccc(C(F)(F)F)c1`, the result in test [9], in test [1], in test [2] and in test [4] was inactive. The AC50 was 2.35 µM (active) in test [3], 3.3 µM (active) in test [5], 2.81 µM (active) in [6] and 2.82 µM (active) in test [7].
As to `CNc1cnn(-c2cccc(C(F)(F)F)c2)c(=O)c1Cl`, the outcome in test [8], in [1], in [2], in test [3], in test [4] and in test [5] was inactive. In test [6], the outcome was inactive. Also, in [7], the AC50 is 3.97 µM (active).
For the compound `C=C(C)[C@H]1Cc2c(ccc3c2O[C@@H]2COc4cc(OC)c(OC)cc4[C@@H]2C3=O)O1`, the result in [8], in test [1] and in [4] was inactive. For the same compound, the AC50 in [2] is 0.24 µM (active); in test [3], 20 µM (active); in test [5] it was 34.8 µM (active); in [6] it was 29.3 µM (active); in [7], 3.82 µM (active).
For the compound `Nc1c(Cl)cc([N+](=O)[O-])cc1Cl`, the compound was called inactive in test [8], in [1], in test [2], in test [3], in [4] and in [5]. For the same compound, the outcome in test [6] was inactive. Also, the AC50 in test [7] is 28.8 µM (active).

As a reminder, the AC50 is the concentration at which the activity in the assay is half-maximal.

For the origin of these results see PubChem BioAssay (EPA / NIEHS).
